According to PubChem BioAssay (NCATS):
Records with an inconclusive call do not appear. Calls of active or inactive are those of the source. Calls follow the shape of the dose curve; as a rule, active = well fitted inhibition curve with a large enough effect; inconclusive = small, poorly fitted or top-dose-only effect; inactive = flat fitted curve, though single readings scatter.

How the values were obtained:
Test in all cases: qHTS profiling for inhibitors of Plasmodium falciparum proliferation (AID 504749); also: nearly all actives have a fitted effect of over 60% in size
Settings in all cases: P. falciparum in erythrocytes, SYBR Green DNA, 72 h; series mostly up to 28.7 µM
CP252 = system: CP252
Method in brief: (§1)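 Quantitative HTS: compounds pinned into medium, infected erythrocytes added (0.3% parasitemia, 2.5% hematocrit), 72 h culture at 37 C under 5% CO2. Saponin/Triton lysis with SYBR Green I, overnight RT, then fluorescence read.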

CP256 = system: CP256
Method in brief: as §1

CP260 = system: CP260
Method in brief: as §1

CP262 = system: CP262
Method in brief: as §1

CP265 = system: CP265
Method in brief: as §1

CP266 = system: CP266
Method in brief: as §1

CP268 = system: CP268
Method in brief: as §1

CP269 = system: CP269
Method in brief: as §1

CP286 = system: CP286
Method in brief: as §1

CP291 = system: CP291
Method in brief: as §1

CP297 = system: CP297
Method in brief: as §1

CP305 = system: CP305
Method in brief: as §1

CP315 = system: CP315
Method in brief: as §1

CP325 = system: CP325
Method in brief: as §1

CP329 = system: CP329
Method in brief: as §1

CP335 = system: CP335
Method in brief: as §1

DFO2036 = system: DFO2036
Method in brief: as §1

DIV14 = system: DIV14
Method in brief: as §1

DIV17 = system: DIV17
Method in brief: as §1

DIV30 = system: DIV30
Method in brief: as §1

Measured: Potency

CC(C[N+](C)(C)C)OC(N)=O (stereo unspecified)
inactive: all assays above

NS(=O)(=O)c1cc2c(cc1Cl)NC=NS2(=O)=O
inactive: all assays above

CC(c1cc2ccccc2s1)N(O)C(N)=O (stereo unspecified)
not listed: CP315
inactive: all other assays above

Clc1cccc(Cl)c1NC1=NCCN1
inactive: all assays above

Cc1cn[nH]c1
inactive: all assays above

COc1ccc2nc(S(=O)Cc3ncc(C)c(OC)c3C)[nH]c2c1 (stereo unspecified)
not listed: DIV14 | DIV17
inactive: all other assays above

Cc1[nH]c(=O)c(C#N)cc1-c1ccc2nccn2c1
inactive: all assays above

N=c1nc(N2CCCCC2)cc(N)n1O
inactive: all assays above

O=c1[nH]cnc2[nH]ncc12
inactive: all assays above

CCCCNc1cc(C(=O)O)cc(S(N)(=O)=O)c1Oc1ccccc1
inactive: all assays above

Nc1nc2c(ncn2COCCO)c(=O)[nH]1
inactive: all assays above

Cc1ccc(N(CC2=NCCN2)c2cccc(O)c2)cc1
inactive: all assays above

CC(=O)Oc1ccccc1C(=O)O
inactive: all assays above

Nc1ccc(S(=O)(=O)Nc2ccnn2-c2ccccc2)cc1
inactive: all assays above

CCc1ccc(CCOc2ccc(CC3SC(=O)NC3=O)cc2)nc1 (stereo unspecified)
inactive: all assays above

NCCCC(N)(C(=O)O)C(F)F (stereo unspecified)
inactive: all assays above

N[C@@H]1CONC1=O
not listed: CP297
inactive: all other assays above

O=C1CCC(N2C(=O)c3ccccc3C2=O)C(=O)N1 (stereo unspecified)
inactive: all assays above

N#Cc1ccc(C(c2ccc(C#N)cc2)n2cncn2)cc1
inactive: all assays above

Cc1[nH]c(=O)c(C#N)cc1-c1ccncc1
inactive: all assays above
